ELG1 repair inh = inhibitors of ELG1-dependent DNA repair in HEK293T cells | HEK293T ELG1-luciferase reporter, luminescence, 16 h; DNA damage induced by 5-fluorouridine | AID 504467 | Potency, µM (top dose mostly 46.1 µM), inactives show at the highest dose activity change, negative = inhibition, actives largely listed as inhibitors | hit rate 2.3% among 330,000; also: % is scaled to controls: 0 for no effect and ±100 for the full control effect; nearly all actives have a fitted effect of over 55% in size
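HEK293T cells expressing luciferase-tagged ELG1 (2,000/well) received 5-Fluorouridine plus compound or DMSO for 16 hr at 37 °C. Luciferase was read by ONE-Glo luminescence after 30 min at room temperature.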
MCF10A rereplic = inducers of DNA re-replication in MCF 10A breast cells; Potency, µM (highest dose often 46.1 µM), inactives show top-dose activity, positive = re-replication, most hits filed as activators; AID 624296; MCF 10A DNA re-replication, Hoechst nuclear intensity, 48 h; hit rate 2.9% among 350,000; also: % of control where 0% means no effect; nearly all actives have a fitted effect of over 50% in size
SW480 rerep = inducers of DNA re-replication in SW480 colon cancer cells | hit rate 1.8% among 340,000 | Potency, µM (highest dose often 46.1 µM), without a hit: top-dose re-replication activation, usual class: activators | SW480 DNA re-replication, Hoechst DNA content imaging, 48 h; also: % of control where 0% means no effect; nearly all actives have a fitted effect of over 55% in size
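First, 250 cells per well were seeded. Next, compound or vehicle (23 nL) was pinned in, plates sat 48 hr at 37 C. Finally Hoechst was added for 40 min before fluorescence scanning.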
KB-V1 cytotox = KB-V1 MDR subline cytotoxicity; KB-V1 MDR cells viability, CellTiter-Glo, 72 h; Potency, µM (top dose mostly 46.1 µM), most hits filed as cytotoxic; hit rate 3.4% among 400,000; also: % is scaled to controls: 0 for no effect and ±100 for the full control effect; nearly all actives have a fitted effect of over 60% in size
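qHTS viability screen in drug-selected KB-V1 MDR cells: 72 h compound treatment at 37 degrees C, ATP luminescence end point.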
KB-3-1 cytotox = KB-3-1 parental cell cytotoxicity; KB-3-1 viability, CellTiter-Glo ATP luminescence, 72 h; Potency, µM (series often up to 46.1 µM), most hits filed as cytotoxic; hit rate 1.4% among 400,000; also: % is scaled to controls: 0 for no effect and ±100 for the full control effect; nearly all actives have a fitted effect of over 60% in size
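Multi-concentration cytotoxicity screen in KB-3-1 cells grown in DMEM lacking phenol red with 10% FBS. After 72 h at 37 °C with compound, ATP-dependent luminescence was recorded.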
* hit, by the source's call. Shown are actives, neighbours in structure and some others; about 8.1% of the full set was active somewhere. Calls follow the shape of the dose curve; as a rule, active = well fitted curve in the direction sought with a large enough effect; inconclusive = small, poorly fitted or top-dose-only effect, or another doubt; inactive = no such curve, though single readings can be large; an effect the other way counts as inactive or inconclusive. Potency is read from the fitted curve at half-maximal effect.

Results for COc1ccc(-c2ccnc3nc(N4CCN(c5ccccc5)CC4)nn23)cc1 ?
ELG1 repair inh: 6.7%; MCF10A rereplic: inconclusive; SW480 rerep: -7.0%; KB-V1 cytotox: 20.6µM*; KB-3-1 cytotox: inconclusive

Results for CCCCCCC(O)(c1ccc(OC)cc1)C(CN1CCOCC1)c1ccccc1 (stereo not drawn) ?
ELG1 repair inh: inconclusive; MCF10A rereplic: inconclusive; SW480 rerep: inconclusive; KB-V1 cytotox: inconclusive; KB-3-1 cytotox: 18.4µM*

How did Nc1cc(=O)[nH]c(SCC(=O)N2N=C(c3ccc(Cl)cc3)CC2c2ccco2)n1 (stereo not drawn) do in these assays?
ELG1 repair inh: -4.7%; MCF10A rereplic: inconclusive; SW480 rerep: 2.1%; KB-V1 cytotox: inactive; KB-3-1 cytotox: inactive

Results for O=C1C(=C(I)I)c2ccccc2-c2ccccc21 ?
MCF10A rereplic: inconclusive; SW480 rerep: 5.8µM*; KB-V1 cytotox: 14.6µM*; KB-3-1 cytotox: inconclusive

What do the screens show for `CSc1nc(SCCO)c2sc3nc(-c4ccco4)c4c(c3c2n1)CC(C)(C)OC4`?
ELG1 repair inh: 9.0%; MCF10A rereplic: 13µM*; SW480 rerep: 4.9%; KB-V1 cytotox: inactive; KB-3-1 cytotox: inconclusive

What do the screens show for `CC1=Nc2cc(Cl)ccc2Oc2ccccc21`?
ELG1 repair inh: 12.1%; MCF10A rereplic: -3.1%; SW480 rerep: -5.3%; KB-V1 cytotox: inactive; KB-3-1 cytotox: inactive

Results for O=[N+]([O-])c1ccc(O)c(/C=N/Nc2nc3ccccc3[nH]2)c1 ?
ELG1 repair inh: inconclusive; MCF10A rereplic: 8.2µM*; SW480 rerep: 22.8%; KB-V1 cytotox: inconclusive; KB-3-1 cytotox: inconclusive

Results for Cc1cc(O)c(C(C)C)cc1N=Cc1ccc([N+](=O)[O-])cc1 ?
MCF10A rereplic: 18.4µM*; SW480 rerep: 18.4µM*

What do the screens show for `O=C(C(Br)=Cc1ccccc1)c1ccccc1`?
MCF10A rereplic: 16.4µM*; SW480 rerep: 2.91µM*

Results for O=C(CN1C(=O)c2ccc([N+](=O)[O-])cc2C1=O)Nc1ccccc1N1CCCC1 ?
ELG1 repair inh: 16.8%; MCF10A rereplic: -8.9%; SW480 rerep: 3.6%; KB-V1 cytotox: inactive; KB-3-1 cytotox: inactive

Results for Cc1cc(O)c(C(C)C)cc1NC(=O)Nc1ccc([N+](=O)[O-])cc1 ?
MCF10A rereplic: -13.8%; SW480 rerep: -10.4%; KB-V1 cytotox: inactive; KB-3-1 cytotox: inactive

What do the screens show for `CCOC(=O)c1sc2nc(C)nc(SC(C)C(=O)NC3CC3)c2c1C` (stereo not drawn)?
ELG1 repair inh: -19.9%; MCF10A rereplic: 0.2%; SW480 rerep: 3.8%; KB-V1 cytotox: inactive; KB-3-1 cytotox: inactive

How did O=C(COc1ccc(S(=O)(=O)NC2CCCCC2)cc1)N1CCN(c2cccc(Cl)c2)CC1 do in these assays?
ELG1 repair inh: inconclusive; MCF10A rereplic: inconclusive; SW480 rerep: 28.5%; KB-V1 cytotox: inconclusive; KB-3-1 cytotox: 13µM*

What do the screens show for `OCCC1CN(Cc2nc(-c3ccccc3)cs2)CCN1Cc1ccc(F)cc1` (stereo not drawn)?
ELG1 repair inh: -13.9%; MCF10A rereplic: inconclusive; SW480 rerep: 9.8%; KB-V1 cytotox: 9.2µM*; KB-3-1 cytotox: inconclusive

Results for CCCc1nnc(NC(=O)CCC(=O)NCCc2ccc(OC)c(OC)c2)s1 ?
ELG1 repair inh: 15.0%; MCF10A rereplic: -10.1%; SW480 rerep: -2.4%; KB-V1 cytotox: inactive; KB-3-1 cytotox: inactive

What do the screens show for `COc1cc(/C=C/C(=O)OCC(=O)NCc2ccco2)ccc1O`?
ELG1 repair inh: -8.9%; MCF10A rereplic: inconclusive; SW480 rerep: 23.1%; KB-V1 cytotox: inconclusive; KB-3-1 cytotox: 23.1µM*

Results for COc1ccc(NC(=O)CN(c2ccc([N+](=O)[O-])cc2)S(=O)(=O)c2ccccc2)cc1 ?
ELG1 repair inh: inconclusive; MCF10A rereplic: inconclusive; SW480 rerep: inconclusive; KB-V1 cytotox: 16.4µM*; KB-3-1 cytotox: inactive

What do the screens show for `Cc1ccc(C)c2[nH]c(=O)c(C(c3nnnn3C(C)(C)C)N3CC=C(c4ccc(F)cc4)CC3)cc12` (stereo not drawn)?
ELG1 repair inh: 7.31µM*; MCF10A rereplic: inconclusive; SW480 rerep: 0.164µM*; KB-V1 cytotox: inconclusive; KB-3-1 cytotox: inactive

How did Cc1c(CC(=O)NCc2ccccc2Cl)c(=O)oc2cc(O)ccc12 do in these assays?
KB-V1 cytotox: inactive; KB-3-1 cytotox: inactive

Results for COc1ccc(/C=C/C(=O)OCC(=O)NCC2CCCO2)cc1 (stereo not drawn) ?
ELG1 repair inh: 4.9%; MCF10A rereplic: 20.6%; SW480 rerep: -3.2%; KB-V1 cytotox: inactive; KB-3-1 cytotox: inactive

Results for Cn1nc([N+](=O)[O-])nc1Oc1ccc(C(C)(C)C)cc1 ?
ELG1 repair inh: -7.3%; MCF10A rereplic: inconclusive; SW480 rerep: -1.6%; KB-V1 cytotox: 14.6µM*; KB-3-1 cytotox: inactive

Results for O=[N+]([O-])c1ccc2[nH]c(O)c(N=Nc3ccc(F)cc3)c2c1 ?
ELG1 repair inh: -26.3%; MCF10A rereplic: inconclusive; SW480 rerep: inconclusive; KB-V1 cytotox: inactive; KB-3-1 cytotox: inactive

Results for CC1CCc2nc(N)c(C#N)c(-c3ccncc3)c2C1 (stereo not drawn) ?
ELG1 repair inh: 1.9%; MCF10A rereplic: 6.2%; SW480 rerep: -4.7%; KB-V1 cytotox: inactive; KB-3-1 cytotox: inactive

How did COC(=O)c1cccc(S(=O)(=O)N2CCC(c3nc4ccccc4o3)CC2)c1 do in these assays?
ELG1 repair inh: inconclusive; MCF10A rereplic: 13.2%; SW480 rerep: -8.4%; KB-V1 cytotox: inactive; KB-3-1 cytotox: inactive

Results for O=C(N/N=C/c1cccnc1)c1cc(-c2ccccc2OCc2ccccc2)n[nH]1 ?
ELG1 repair inh: inconclusive; MCF10A rereplic: 14.6µM*; SW480 rerep: inconclusive; KB-V1 cytotox: inconclusive; KB-3-1 cytotox: inconclusive

How did CC(C)n1c(NCc2nc3ccccc3n2C)nc2ccccc21 do in these assays?
ELG1 repair inh: 6.3%; MCF10A rereplic: 4.1%; SW480 rerep: 2.1%; KB-V1 cytotox: inactive; KB-3-1 cytotox: inactive

What do the screens show for `O=C(NCc1ccccc1Cl)C1CCCN(C(=O)c2cnn(-c3ccc(F)cc3)c2-n2cccc2)C1` (stereo not drawn)?
KB-V1 cytotox: 16.4µM*; KB-3-1 cytotox: inconclusive

What do the screens show for `Cc1ccc(/C=N/NC(=O)CSc2nc3ccccc3c(=O)n2-c2ccccc2C)s1`?
ELG1 repair inh: inconclusive; MCF10A rereplic: -35.3%; SW480 rerep: 0.517µM*; KB-V1 cytotox: 10.3µM*; KB-3-1 cytotox: inconclusive

How did Cc1cc(C)cc(N(CCC(=O)Nc2nnc(C)s2)S(=O)(=O)c2ccc(Cl)cc2)c1 do in these assays?
ELG1 repair inh: inconclusive; MCF10A rereplic: inconclusive; SW480 rerep: 17.1%; KB-V1 cytotox: 23.1µM*; KB-3-1 cytotox: inconclusive

Assay outcomes deposited in PubChem BioAssay by National Center for Advancing Translational Sciences (NCATS).
